About 79,000 compounds went through this panel and 15% of them were active in at least one assay; those are over-represented in the sample as a whole. No stated cut-off is given here; in the data, active means growth inhibition above about 70%; inactive means the rest.
Legend:
[1] = NCI Yeast Anticancer Drug Screen. Data for the rad50 strain (AID 155);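 further: 0% = growth of vehicle-only cultures of the same strain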; details: S. cerevisiae rad50 strain growth inhibition; at 50.0 µM; active compounds read high
Method in brief: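 Cells are treated with compound, grown, and their growth is then scored against vehicle-only cultures of the same repair-deficient yeast strain.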

[2] = NCI Yeast Anticancer Drug Screen. Data for the mec2-1 strain (AID 157); details: S. cerevisiae mec2-1 strain, at 50.0 µM, active compounds read high
Method in brief: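 Mutant yeast (mec2-1) grown with compound; growth inhibition relative to vehicle control reported.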

[3] = NCI Yeast Anticancer Drug Screen. Data for the sgs1 mgt1 strain (AID 161);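 further: 0% = growth of cultures given vehicle only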; details: S. cerevisiae sgs1 mgt1 strain, at 50.0 µM, active compounds read high
Method in brief: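 This yeast growth screen uses a strain with defined DNA-repair lesions; compound-treated growth is compared with vehicle-treated growth.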

[4] = NCI Yeast Anticancer Drug Screen. Data for the cln2 rad14 strain (AID 165);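 further: 0% = growth equal to vehicle treated cultures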; details: S. cerevisiae cln2 rad14 strain, at 50.0 µM, active compounds read high
Method in brief: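 Readout is yeast growth inhibition versus vehicle-treated controls, using a strain with cln2 and rad14 alterations exposed to compound.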

[5] = NCI Yeast Anticancer Drug Screen. Data for the bub3 strain (AID 167); details: S. cerevisiae bub3 mutant strain, at 50.0 µM, active compounds read high
Method in brief: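 Part of a panel of yeast mutants defective in DNA damage repair or cell cycle regulation. Each strain is grown with compound, and inhibition is calculated relative to solvent-treated cultures.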

[6] = NCI Yeast Anticancer Drug Screen. Data for the mlh1 rad18 strain (AID 175); details: S. cerevisiae mlh1 rad18 strain growth inhibition; at 50.0 µM; active compounds read high
Method in brief: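 Genetically defined yeast (DNA repair-deficient) exposed to compounds; growth inhibition determined relative to vehicle.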

Measured: growth inhibition

Cc1[nH]c(=O)[nH]c(=O)c1C(=O)N(CCO)Cc1ccccc1
inactive: [1] -39.5% | [2] -21.4% | [3] -24.9% | [4] 7.7% | [5] 11.7% | [6] -15.9%

COCC1OC(OC2(COC)OC(COC)C(OC)C2OC)C(OC)C(OC)C1OC (stereo not drawn)
inactive: [1] 22.1% | [2] -4.15% | [3] -9.2% | [4] -34.2% | [5] -18.1% | [6] 5.6%

O=C(O)CNC(=O)Cc1ccccc1
inactive: [1] -29.8% | [2] -12.6% | [3] -1.1% | [4] 10.2% | [5] -38.6% | [6] -7.3%

COn1c2ccccc2c2c1cc1ccccc1[n+]2[O-]
inactive: [1] -7.15% | [2] -5.95% | [3] -8.9% | [4] -52.5% | [5] -9.65% | [6] -13.4%

COc1ccc(CC#N)cc1OC
inactive: [1] 6.5% | [2] -8.3% | [3] -5.6% | [4] -54.8% | [5] -31.4% | [6] -5.2%

COc1cc([N+](=O)[O-])c(C(=O)O)c(C(=O)O)c1OC
inactive: [1] 9.8% | [2] -5.55% | [3] 3.7% | [4] -2.2% | [5] 1.7% | [6] 1.15%

COc1ccc(C(=O)CC(=O)CCC(=O)Nc2ccc(Cl)cc2Cl)cc1
inactive: [1] 26.4% | [2] 19.1% | [3] 20.9% | [4] 19.8% | [5] 8.2% | [6] 7.75%

CCOC(=O)CCc1cnc[nH]1
inactive: [1] -60.5% | [2] -8.95% | [3] -3.05% | [4] -14.1% | [5] -4.55% | [6] -0.75%

S=C1NC(c2ccccc2)Nc2ccccc21 (stereo not drawn)
inactive: [1] 6.5% | [2] 15.9% | [3] -5.5% | [4] -40.3% | [5] -12.9% | [6] 3.75%

CC(=O)OC1c2ccccc2Cc2ccccc21
inactive: [1] 21.5% | [2] 26.3% | [3] 4.1% | [4] 16.6% | [5] 19.1% | [6] 13.1%

O=C1C(n2ccc(=O)[nH]c2=O)CCN1CCCl (stereo not drawn)
inactive: [1] 0.2% | [2] 1.35% | [3] 2.65% | [4] -23.5% | [5] 14.1% | [6] 12.5%

OCC(O)C(O)C(O)c1nn(-c2ccc(Cl)cc2)c2nc3cc(Cl)c(Cl)cc3nc12 (stereo not drawn)
inactive: [1] 1.85% | [2] -28.6% | [3] -33.9% | [4] 15.4% | [5] 4.4% | [6] 0.85%

COc1cc(/C=C(/C#N)C(N)=O)cc(OC)c1OC
inactive: [1] 15.6% | [2] 10.6% | [3] 18.9% | [4] 12.3% | [5] 11.1% | [6] 14.8%

Cc1nc(N)nc(C)c1N=Nc1ccc(Br)cc1Br
inactive: [1] 41.2% | [2] 4.5% | [3] 20.5% | [4] 5.05% | [5] 0.6% | [6] 15%

CCC(c1cccc(OC)c1)C(C(=O)O)c1ccc(OC)cc1 (stereo not drawn)
inactive: [1] 5% | [2] 17.5% | [3] 12.6% | [4] 7.15% | [5] 7.35% | [6] 27.2%

Cc1ccc(-c2cc(-c3ccco3)nc(N)n2)o1
inactive: [1] -23.9% | [2] -9.1% | [3] 10.6% | [4] 4.3% | [5] 5.45% | [6] 1.75%

O=S(=O)(O)c1cc(O)ccc1O.O=S(=O)(O)c1cc(O)ccc1O.[NH-]C1CCCCC1[NH-].[Pt+2]
inactive: [1] 17.6% | [2] -4.85% | [3] -5.2% | [4] 4.8% | [5] -0.85% | [6] -3.25%

CC12CCC(C(Br)C1=O)C2(C)CBr (stereo not drawn)
inactive: [1] -9.8% | [2] 5.75% | [3] 20.4% | [4] 23.8% | [5] 9% | [6] -0.7%

O=N/C(=C(\c1ccccc1)N1CCOCC1)c1ccccc1
inactive: [1] -10.2% | [2] 11.8% | [3] 9.6% | [4] -2.45% | [5] -20.6% | [6] 6.45%

OCC1OC(Oc2ccccc2)C(O)C(O)C1O (stereo not drawn)
inactive: [1] 8.15% | [2] 30.6% | [3] 21.8% | [4] -1% | [5] 33% | [6] 24.1%

CC1=CC[C@H]2C(C)=CC[C@@H](C(C)C)[C@@H]2C1
inactive: [1] 10.4% | [2] 6.05% | [3] 24.2% | [4] 21.6% | [5] 13.1% | [6] 17.4%

CCCOC1NC(=O)Oc2ccccc21 (stereo not drawn)
inactive: [1] -14.8% | [2] -6.1% | [3] -0.9% | [4] -30.4% | [5] -1.55% | [6] 13.8%

Cc1nc(N)nc(C)c1N=Nc1cccc(Cl)c1
inactive: [1] 2.05% | [2] 11.6% | [3] 9.35% | [4] -32.8% | [5] 21.6% | [6] 3.85%

CCN(CC)c1ccc2cc(C(=O)Nc3cccc4ccccc34)c(=N)oc2c1
inactive: [1] 14.4% | [2] 3.05% | [3] -10.2% | [4] -5.45% | [5] -25.9% | [6] -53.6%

O=C(Nc1cc(-c2ccccc2)nn1-c1ccccc1)c1ccc(Cl)cc1
inactive: [1] -16.4% | [2] -19.9% | [3] -17.8% | [4] 15.2% | [5] -29.1% | [6] -9.65%

COC(=O)CCC(=O)C(CC(=O)OC)C(=O)CCC(=O)NCCc1ccccc1 (stereo not drawn)
inactive: [1] -30.1% | [2] -21.9% | [3] -41.5% | [4] 2.4% | [5] -24.2% | [6] -31.4%

C=C(NC(C)=O)C(=O)CCC(N)=O
inactive: [1] -0.75% | [2] -0.7% | [3] -7.5% | [4] 1.75% | [5] 4.75% | [6] -53.7%

O=C(Cc1ccccc1)Nc1ccc([N+](=O)[O-])cc1Cl
inactive: [1] 4.95% | [2] 16.1% | [3] 23.4% | [4] 2.1% | [5] 6.5% | [6] 38.1%

Cc1nc(C)c(CC#N)s1
inactive: [1] -9.25% | [2] -10% | [3] -1.75% | [4] -15.1% | [5] -2% | [6] 13.7%

N#CC(=NCCO)C1=C(O)c2ccccc2C1=O
inactive: [1] 6.1% | [2] -10.7% | [3] -16.3% | [4] -30.6% | [5] -48% | [6] -12.3%

CCN(Cc1cc(Nc2ccnc3cc(Cl)ccc23)ccc1O)C(=O)N1CCN(C)CC1
inactive: [1] 10.7% | [2] 6.1% | [3] 20.5% | [4] 15.8% | [5] -7.55% | [6] 11.1%

CNc1nnnn1C1OC(CO)C(O)C1O (stereo not drawn)
inactive: [1] -2.15% | [2] -8.9% | [3] -9.6% | [4] 9.35% | [5] -10.7% | [6] -21.4%

O=C(NO)c1cc(O)c(O)c(O)c1
inactive: [1] -14.5% | [2] 1.75% | [3] -16.7% | [4] -11.6% | [5] -5.75% | [6] -25.4%

NC(N)=N/N=C/c1c(Cl)nc2sccn12
inactive: [1] -11.4% | [2] -64.8% | [3] -17.5% | [4] -30.3% | [5] -8.8% | [6] -5.6%

COc1cccc(C(F)(F)F)c1
inactive: [1] -3.1% | [2] 10.3% | [3] -10.3% | [4] -6.85% | [5] 19.4% | [6] -13%

O=C(CO)c1ccc([N+](=O)[O-])cc1
inactive: [1] 16.8% | [2] 34.3% | [3] 1.85% | [4] 7.5% | [5] 13.4% | [6] 40.4%

CC(=O)Oc1ccc(C2COc3cc(OC(C)=O)c(OC(C)=O)cc3C2)cc1 (stereo not drawn)
inactive: [1] 21.2% | [2] 31.6% | [3] 43% | [4] 9.4% | [5] 49.6% | [6] 37.5%

O=C1NC(N(Cc2ccccc2)Cc2ccccc2)=NC1(c1ccccc1)c1ccccc1
inactive: [1] 16.2% | [2] 2.85% | [3] 23.2% | [4] 7.45% | [5] 5.9% | [6] 20.6%

— PubChem BioAssay (NCI)
